Compound activity (PubChem)
IL1B secr inh: inflammasome signaling inhibition, IL-1 beta readout; actives 4.7% (n = 360,000); AID 743279; activity change, % at 57.5 µM; THP-1 LPS/ATP IL-1B secretion, AlphaLISA, 16 h; stronger effect = lower value; in the data active = activity change below about -50%; inconclusive = mostly about -30% to -49%; note: % is set by controls: 0 for no effect and ±100 for the full control effect
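Secreted IL-1B measured by AlphaLISA bead assay after 16 h compound exposure of THP-1 cells; compounds (final up to 57.5 uM) added 1 h before LPS (250 ng/mL) and ATP (1.25 mM) stimulation; lower signal means less secretion.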
TGFb inhibitor: TGF-b pathway inhibition. AID 588855. HepG2 CAGA-GFP TGF-b/SMAD3 reporter, GFP fluorescence, 18 h; TGF-beta stimulated, 500 pg/mL final. Potency, µM (top dose mostly 46.1 µM), without a hit: top-dose activity, negative = inhibition, actives largely listed as inhibitors. actives 1.2% (n = 410,000); note: potency is the fitted concentration of half-maximal effect; % is set by controls: 0 for no effect and ±100 for the full control effect; nearly all actives have a fitted effect of over 65% in size
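GFP signal (ex488/em500-530) from TGF-beta-stimulated HEPG2 CAGA-GFP cells, 500 pg/mL final, 18 h at 37 degrees C in DMEM plus 1% FBS, normalized to unstimulated and DMSO-stimulated controls.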
HepG2 viability: counter-screen for TGF-b inhibitors: cytotoxicity in HepG2 cells; HepG2 CAGA-GFP viability, ATP luminescence, 18 h; Potency, µM (top dose mostly 46.1 µM), for inactives: at the top dose activity change, negative = cytotoxicity, most hits filed as cytotoxic; actives 0.76% (n = 410,000); note: potency is the fitted concentration of half-maximal effect
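HepG2 CAGA-GFP cells (1000/well, DMEM with 1% FBS) received compound, then TGF-beta at 500 pg/mL final, and were incubated 18 hours at 37 degrees C. Viability was read by CellTiter-Glo luminescence. Media-only wells were set as complete cell-killing and DMSO as no toxicity.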
TDP1 cell noCPT: qHTS for Inhibitors of human tyrosyl-DNA phosphodiesterase 1 (TDP1): qHTS in cells in absence of CPT | AID 686978, 2013 | actives 15% (n = 420,000) | DT40 Tdp1-/- hTDP1 cells, no CPT, ATP luminescence, 48 h | Potency, µM (doses to about 46.2 µM), without a hit: top-dose activity change, negative = growth inhibition, usual class: inhibitors; note: potency is the fitted concentration of half-maximal effect; % is set by controls: 0 for no effect and ±100 for the full control effect; nearly all actives have a fitted effect of over 55% in size
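Seeded 400 DT40-hTDP1 cells/well (vehicle DMSO, no 20 nM CPT); pinned compounds; ≥48 hr at 37 °C; CellTiter-Glo luminescence as viability measure.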
TDP1 cell CPT: growth inhibition of DT40 Tdp1-/-;hTDP1 cells with camptothecin (screen for TDP1 inhibitors). chicken DT40 Tdp1-/-;hTDP1 cells + 20 nM CPT, ATP luminescence, 48 h. Potency, µM (titrated, usually from 46.2 µM), for the others: top-dose activity change, negative = growth inhibition, usual class: inhibitors. actives 12% (n = 420,000). AID 686979; note: potency is the fitted concentration of half-maximal effect; % is set by controls: 0 for no effect and ±100 for the full control effect; nearly all actives have a fitted effect of over 55% in size
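Chicken DT40 Tdp1-/- cells stably complemented with human TDP1 were seeded at 400 cells/well in medium containing 20 nM camptothecin, exposed to pin-transferred compounds, and grown at 37 °C for at least 48 hr. Viability was read as ATP luminescence.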
ASM inhibitor: human S-ASM enzyme inhibition; actives 0.006% (n = 340,000); AID 504937; Potency, µM (series often up to 57.5 µM), inactives show top-dose activity change, negative = inhibition, actives largely listed as inhibitors; placental ASM, HMU-PC fluorogenic substrate, 60 min; note: potency is the fitted concentration of half-maximal effect
Target sequence (P17405 47-631 limits assumed): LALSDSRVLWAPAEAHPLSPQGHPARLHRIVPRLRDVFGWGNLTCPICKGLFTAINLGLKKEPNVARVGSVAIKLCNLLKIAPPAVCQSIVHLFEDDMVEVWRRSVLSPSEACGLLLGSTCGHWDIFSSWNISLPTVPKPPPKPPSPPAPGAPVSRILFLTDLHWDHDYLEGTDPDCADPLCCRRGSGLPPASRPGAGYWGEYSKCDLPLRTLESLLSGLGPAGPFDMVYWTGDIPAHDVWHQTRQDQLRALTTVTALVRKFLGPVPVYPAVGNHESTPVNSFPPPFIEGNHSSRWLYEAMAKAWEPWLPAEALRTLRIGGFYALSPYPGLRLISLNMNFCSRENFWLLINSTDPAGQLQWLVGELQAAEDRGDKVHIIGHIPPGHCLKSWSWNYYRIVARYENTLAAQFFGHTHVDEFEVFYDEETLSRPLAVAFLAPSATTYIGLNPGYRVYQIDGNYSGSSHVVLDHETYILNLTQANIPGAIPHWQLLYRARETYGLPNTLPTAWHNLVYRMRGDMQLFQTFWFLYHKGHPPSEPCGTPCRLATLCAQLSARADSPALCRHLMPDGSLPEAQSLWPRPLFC
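Steps: dispense placental human ASM, pin compound, wait 10 min at room temperature, add HMU-PC0 substrate at 9 uM final, incubate 60 min at 37 °C, add stop solution raising pH to 10, read fluorescence.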
* hit, by the source's call; ? = inconclusive; nt = no result given. An excerpt weighted towards active compounds, which were near 19% of everything screened. Unless noted, calls come from the whole dose curve; as a rule, active = well fitted curve in the direction sought with a large enough effect; inconclusive = small, poorly fitted or top-dose-only effect, or another doubt; inactive = no such curve, though single readings can be large; an effect the other way counts as inactive or inconclusive.

SMILES | IL1B secr inh | TGFb inhibitor | HepG2 viability | TDP1 cell noCPT | TDP1 cell CPT | ASM inhibitor
COc1ccccc1CSc1nc2n(n1)C(c1ccccc1)C(C(=O)Nc1ccc(C)cc1)=C(C)N2 (configuration not stated) | nt | 13% | -18% | 23µM* | 16µM* | nt
Cn1nc(C(=O)NC2CCCCC2)c2ccccc2c1=O | -18 | 0% | -4% | -1% | -8% | 3%
CCCCn1nnnc1C(c1ccccc1)N1CCN(C(=O)C2CCCO2)CC1 (configuration not stated) | 4 | nt | nt | -2% | 3% | nt
COc1ccccc1NC(=O)c1cc(-c2cc(OC)c(OC)c(OC)c2)nc2ccccc12 | -3 | 45% | -9% | 7.3µM* | 9.2µM* | -7%
CCN(CC)CCOC(=O)c1ccc(N)cc1Cl | nt | nt | nt | -11% | -3% | nt
CCOC(=O)c1nc2sc3c(c2c(=O)n1C(C)C(=O)OCC)CCCC3 (configuration not stated) | ? | -4% | 2% | ? | 10µM* | 1%
OC(c1ccccc1)(c1nc(/C=C/c2ccc(C(F)(F)F)cc2)cs1)C(F)(F)F (configuration not stated) | -2 | ? | -110% | 23µM* | ? | nt
CCc1nc2c(OCc3ccc(Cl)cc3)cccn2c1N(C)C(=O)c1ccc(C)cc1 | ? | ? | -44% | 18µM* | 18µM* | nt
Cc1c(C)c2c(OCC(=O)NCC(O)c3ccccc3)cc3c(c2oc1=O)CCC(C)(C)O3 (configuration not stated) | -3 | -4% | -1% | ? | ? | 25%
C/C(=N/Nc1ccc(C(=O)O)cc1)c1ccc(O)c(O)c1O | 5 | -11% | -38% | 15µM* | 15µM* | 3%
c1coc(Cn2c(SCc3nc4ccccc4[nH]3)nnc2-c2cccs2)c1 | -19 | -2% | -23% | -16% | -23% | 0%
CC(C)Cc1ccc(C(C)C(N)=Nc2ccc(O)cc2)cc1 (configuration not stated) | nt | ? | 16µM* | 16µM* | 26µM* | -1%
CCN1CCN(C(=O)c2cc3c(-c4ccc(Cl)cc4)nn(C)c3s2)CC1 | ? | -17% | -38% | ? | ? | -5%
O=C(C1CCC1)N1CCc2cc(S(=O)(=O)Nc3ccc4c(c3)OCCO4)ccc21 | ? | -14% | -23% | 7.3µM* | 12µM* | -2%
COc1ccc(CNc2nc(SCc3ccccc3Cl)nc3ccccc23)cc1 | nt | ? | 5% | 16µM* | ? | nt
CCC1CCCCN1C(=O)CSc1n[nH]c(N)n1 (configuration not stated) | 7 | 2% | -3% | -3% | 2% | 3%
COc1ccc(CNC(=O)C(c2ccco2)N(Cc2cccs2)C(=O)Cc2cccs2)cc1 (configuration not stated) | -52* | -9% | -34% | ? | ? | -5%
Cc1nc(C)n(CC(=O)NCC2Cc3cc(-c4ccsc4)cc(Cl)c3O2)n1 (configuration not stated) | nt | nt | nt | ? | 0% | nt
COc1ccc(CCNC(=O)C(C)n2c(=O)cc(C(F)(F)F)c3c(C)nn(C)c32)cc1OC (configuration not stated) | nt | 5% | -8% | ? | ? | nt
COc1cccc(N(CC(=O)NCCSCc2ccco2)S(=O)(=O)c2ccccc2)c1 | -13 | 0% | -3% | ? | -25% | 8%
CCCCC[C@H](C)N1C[C@@H](COCc2ccccc2)Oc2cc(N3CCC[C@@H]3COC)ccc2S1(=O)=O | 42 | nt | nt | 18µM* | 21µM* | nt
OCCCCNCc1ccc(OCc2ccc(Cl)cc2)cc1 | -3 | ? | -22% | ? | ? | 3%
COc1ccc(-n2ccnc(NCc3ccc(Cl)cc3)c2=O)cc1 | nt | ? | -29% | 15µM* | ? | nt
CC(C)C(=O)N1CCC1(C)C(=O)NS(=O)(=O)c1cccs1 (configuration not stated) | 9 | 5% | -1% | 0% | -21% | nt
COCCN(Cc1cc2cc3c(cc2nc1Cl)OCO3)C(=O)Nc1ccc(F)cc1 | -71* | -4% | -22% | 11µM* | 16µM* | -8%
SMILES | IL1B secr inh | TGFb inhibitor | HepG2 viability | TDP1 cell noCPT | TDP1 cell CPT | ASM inhibitor
COc1cccc(/C=N/NC(=S)Nc2cccc(C(=O)O)c2)c1O | 34 | 25% | 8% | -27% | ? | 0%
CCC1CN(C(=O)Nc2ccccc2C(F)(F)F)c2ccccc2S1 (configuration not stated) | nt | -4% | 1% | 3% | -10% | nt
Cc1ccc(CNC(=O)CCCCn2c(=O)c3ccccc3n(Cc3ccc(Cl)cc3)c2=O)cc1 | nt | -13% | -83% | ? | -5% | nt
Cc1ccccc1S(=O)(=O)NC1OC(=O)C(Oc2ccccc2)=C1Br (configuration not stated) | 0 | -26% | 6% | 2% | -7% | 0%
COc1ccc(C(=O)NNC(=S)NC(=O)c2ccc(Cl)cc2)cc1 | 68 | -9% | -18% | 23µM* | ? | 2%
CCOC(=O)c1c(Oc2ccc(C(=O)OC)cc2)nnc(-c2ccccc2)c1-c1ccccc1 | nt | -2% | -13% | 23µM* | 16µM* | nt
COc1ccc(NS(=O)(=O)c2cc(NC(=O)c3ccc(=O)[nH]c3)ccc2N2CCCC2)cc1 | 73 | -1% | 0% | 7.3µM* | 4.1µM* | -9%
O=C(C[n+]1ccccc1)N1c2ccccc2Sc2ccccc21 | -18 | 21% | -1% | ? | ? | -2%
COc1ccc(-c2nc3scc(CCNS(=O)(=O)c4ccc(NC(C)=O)cc4)n3n2)cc1 | nt | -13% | -3% | ? | ? | nt
COc1ccc(-n2ncc(C(=O)N3CCN(Cc4ccccc4)CC3)c2C2CCN(C(=O)OC(C)(C)C)CC2)cc1 | nt | -5% | -5% | 21µM* | 13µM* | nt
CSc1ccc(CCNC(=O)c2ccc(-n3c(C)cc4c3CCCC4)cc2)cc1 | nt | ? | -44% | 18µM* | 21µM* | nt
COc1ccccc1C(=O)Oc1ccc2c(c1)O/C(=C\c1ccncc1)C2=O | -1 | 15% | -23% | 13µM* | -30% | -7%
COC(=O)C1=C(C)NC(=O)NC1c1ccc(-c2ccc(F)cc2)o1 (configuration not stated) | 6 | 8% | -16% | -3% | -21% | -1%
Cc1cc(C)cc(OCC(=O)Nc2nc(-c3cccnc3)cs2)c1 | 0 | -4% | -12% | 9.2µM* | 15µM* | -1%
C[C@@H]1CCCCO[C@@H](CN(C)C(=O)Cc2ccccc2)[C@@H](C)CN([C@H](C)CO)C(=O)c2cc(N(C)C)ccc2O1 | -4 | 2% | -4% | -23% | -12% | nt
Cc1cc(C(=O)COC(=O)c2ccc(NC(=O)CC#N)cc2)c(C)n1C1CC1 | -12 | -14% | -1% | 21µM* | 21µM* | -3%
COc1ccc(Cn2c(=O)c3oc4ccccc4c3n(CC(=O)Nc3c(C)cccc3C)c2=O)cc1 | nt | 0% | 2% | 5.8µM* | 7.3µM* | nt
